# The campaign covered roughly 53,000 sequences. About 3,700 (7%) were called active. The entries come from a sample that favours actives as a whole. Unmarked numbers belong to inactive results.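 The calls were made as follows: active = gene knockdowns whose robust z-score for IL-1 alpha signal is at least 2 or at most -2, so actives lie on both sides; inactive = the rest.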
# Assay: Components of the Cytosolic LPS Sensing Pathway: Gene Identification via Genome-wide siRNA Screen;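 also: robust z of the log signal after scaling to non-targeting control siRNA wells of the plate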
# Settings: RAW264.7 macrophages, IL-1a HTRF, actives lie on both sides, screened at 100 nM (by protocol), cells primed 5 h with Pam3CSK4 first
# How it was run: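 RAW264.7 mouse macrophages reverse-transfected with single siRNAs (100 nM final) for 48h, primed with Pam3CSK4 for 5 hours, then transfected with LipidA for 24 hour. Supernatant IL-1a read by HTRF; values normalized to negative-control median, log-transformed robust z-scores.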
row,Sequence,z-score
1,GGAAGACUUUGAAUACCACTT against Slc4a2,0.457
2,GGAAAUCAGCUGUGAAAAATT against Fbxl20,-0.628
3,GGUGCGUCCUGAAAUCAUCTT against Txndc12,-2.52 (active)
4,GGUUUUCUUUUCUUCUGCCTT against Aar2,-1.11
5,GGCGAUUCUGGCUCUCUUUTT against Commd9,1.28
6,CCUCGAGAGACUUUCAUGGTT against F2,-0.475
7,CCUUCACAUAAGUUUCUGUTT against Nuak2,0.575
8,GGCACCUUAAUGCUGACUUTT against Sdc4,-0.694
9,GGACAACGAGUGUCUGGGUTT against Cx3cr1,4.8 (active)
10,GGAUUUUGAAGACAUCUGUTT against Tubgcp4,0.396
11,GCUCAAUUGUGGAGCAGUCTT against Cd5l,-0.247
12,GGAUUUGGGUUUUCUAUAATT against Cfb,-0.0373
13,GCCCAUUGUAAUAAAAGCCTT against Dnali1,-0.582
14,GCUUGGUAAAAUGAAAGUCTT against Klhl12,0.22
15,GGCACUGUAAAUGUACUCATT against Rbak,-2.54 (active)
16,GGUAUCCCUAACUGGCAGUTT against Tro,-0.849
17,UCAACAGGGCUGAUAUCCCTT against Acsl5,-1.61
18,GGACAAGCAAGAAGGAAUUTT against Polr2j,-2.43 (active)
19,GGAAAUCAGAAGAAGAACATT against Hars,2.67 (active)
20,GGCAGAACCCACUGAGAAATT against Pakap,-0.349
21,GCCACAGAGCUAGACUGUCTT against Wdr86,0.241
22,CGACAGUGAAUGCGCUAAGTT against Slc7a9,-0.218
23,GGCUCCUAGCUGUUUCAGUTT against Hormad1,-1.62

row,Sequence,z-score
1,GGAACUGGAAAACUUCAAATT against Mrvi1,1.04
2,CGCAAGGACCGAUCUGAUGTT against Rnps1,-2.41 (active)
3,GCCAAAAAGUGUGUGUUGGTT against Olfr731,0.0799
4,GGAAACAACCCAAAGAAUCTT against Slc12a8,-0.343
5,GGAACAGAGCCUUUCUCAGTT against Rnf183,-0.153
6,GUCAUCACAAGUCAAGAAGTT against Prol1,-1.25
7,GGCUAUUGUUGGUAGAACUTT against Dek,0.441
8,GCAACCGCGUCACAUUGAATT against Bicc1,0.655
9,CGUACCAGAUGAGCUAAGUTT against Zfp513,2.56 (active)
10,GGUCCUGAAUUUCAUCCUUTT against B4galnt2,0.459
11,GGAAGAGCAGGCAUCCAUATT against Ranbp10,-0.294
12,GGUAAUACAACUGAGAACUTT against Zfp2,0.39
13,GCUCUGAUCAUUUGACUUGTT against Ovca2,0.128
14,CCCAUUGAACAGGAUGUUATT against Coq9,-0.292
15,GCUCAUUAACGAGAAAGUGTT against Atxn7l2,-0.991
16,GGAUAUCAUCAUGUCUUUCTT against Otop1,1.29
17,GGAUGAUGAAUGCAAUUAATT against Eed,-0.882
18,GGUCUCUGUACUUUGACUGTT against Cldn19,-1.2
19,GGAAGAAGAAGACCAGGGATT against Parvb,-0.0188
20,GGCUCAGUAAGGACUCUGATT against Tac2,1.24
21,GGGAAGUAGCCAUCACACCTT against Ttbk1,0.768
22,GCUUGAUCAACAAGUGGAGTT against Nup62,-2.13 (active)
23,CCAUCAUGCCCUGUUUGCATT against Cdc42ep3,0.393

row,Sequence,z-score
1,GGAAUUUAGAAAAUGUGACTT against Vmn1r227,-2.67 (active)
2,CGGAGUCAUACUUUUUCGATT against Trim12c,0.0182
3,GUUGAGUGGCUGUGAUAUATT against Nms,-0.00159
4,GCUUUAUGAGUUCACGGAGTT against Prkab2,1.02
5,GGACCAUUCUGGCUACUCATT against Ankrd34b,-2.17 (active)
6,GGAGGAUGAGGAUUUUGAUTT against Spsb3,2.16 (active)
7,GGCAAUUCAUUGCAUGUUATT against Cdc42ep3,-0.177
8,GCUACUCCCUGCAUAUUAGTT against Slamf9,-1.48
9,CCACAUGCCAAAAUAAUACTT against Oxr1,-0.771
10,GGCUUUUGAAAAGUUCACATT against Rnf32,-2.05 (active)
11,CCAUGGCCAAGAACUAGUUTT against Hp,1.26
12,GGACGAACUCAUCAACAGUTT against Gtf2ird1,-0.00436
13,GCAAAUGAAUCAUGGGUGGTT against Rnf141,0.116
14,GGAAAUUUCAGAGCUCAAGTT against Trpc2,-2.81 (active)
15,GCUAUUUUCGUCACUUUCUTT against Tssk1,0.494
16,GGAGAAGAUGUGGAGACAUTT against Edf1,-1.3
17,CCAACACUGAGCUCAGAAGTT against Igfbp2,-1.34
18,GCUAGUGUGAUACCAUUUATT against Nab1,1.63
19,GGAACACAUUGGGUAUGCCTT against Sac3d1,-0.575
20,GGUGUCUUUGCUCAGCUCATT against Lrfn4,-2.93 (active)
21,GGGAAGAAGCUAAAGAAGATT against Wipf1,1.44
22,GGAAGAAAGAAUUGAACUUTT against Add3,1.02
23,GGAUAUUCAUGUUUCAUUGTT against Vipr2,0.836
